Bioassay records (PubChem)
RmlC RmlD mix = RmlC and RmlD coupled enzyme inhibitors, primary screen, biochemical, 384-well, compound mixtures, retest; RmlC/RmlD coupled enzyme inhibition, 384-well mixture HTS; AID 1532, 2009; inhibition, % at 5.5 µM; 0.39% of 110,000 active; in the data active = inhibition above about 30%, passing the limit was not always enough; inconclusive = no clear call, values can overlap the other calls
HIV RNase H inh-1 = HIV-1 RT RNase H inhibitors, primary screen, biochemical, fluorescence | Gag-Pol polyprotein (Human immunodeficiency virus type 1 group M subtype B (isolate … | RT-RNase H RNA/DNA duplex cleavage | inhibition, % at 10 µM | 1.9% of 65,000 active | AID 565, 2006; in the data active = inhibition above about 50%
HIV RNase H inh-2 = HIV-1 RT RNase H inhibitors, retest, confirmation, biochemical | 39% of 1,000 active | AID 651, 2007 | shares compounds with HIV RNase H inh-1 | Recombinant RT RNase H, fluorescent RNA/DNA duplex cleavage | inhibition, % at 10 µM; in the data active = inhibition above about 48%; inconclusive = no clear call, values can overlap the other calls
* hit, by the source's call; ? = inconclusive; . = not tested or not shown. Only a selection was taken, and hits are over-represented in it overall.

SMILES	RmlC RmlD mix	HIV RNase H inh-1	HIV RNase H inh-2
CCCCn1c(=O)[nH]c(=O)c2c1nc(-c1ccc(C#N)cc1)n2C1CCCC1	.	34	.
CC(CCc1ccc(O)cc1)NCCc1ccc(O)c(O)c1 (configuration not stated)	10	.	.
Cc1ccc(S(=O)(=O)N2CCC(=O)N(CCO)CC2)cc1	13	.	.
O=C(CSc1nnc(-c2ccc(F)cc2)o1)c1ccc2c(c1)OCCO2	-1	59*	?
O=CN/C=C/c1cc(O)ccc1O	-2	.	.
C/C=C\C(=O)Nc1cccc(C2=NOC3(C2)C[C@H](C(N)=O)N(C(=O)Cc2ccc([N+](=O)[O-])cc2)C3)c1 (some centres not stated)	9	.	.
CCOC(=O)c1sc(NS(=O)(=O)c2ccccc2Cl)nc1C	-11	.	.
CCc1ccc(NC(=O)CSc2nc3cc(C(=O)OC)ccc3c(=O)n2Cc2ccco2)cc1	-9	59*	57*
CC(C)C(c1nnnn1Cc1ccccc1)N(CCCO)Cc1cc2cc3c(cc2[nH]c1=O)OCO3 (configuration not stated)	-12	89*	11
CC1(C)CC(=O)C(=Cc2cn(-c3ccccc3)nc2-c2ccc(Cl)cc2)C(=O)C1	-6	.	.
Cc1c(N)cccc1-c1nc2ccccc2[nH]1	9	.	.
Cn1c(=O)[nH]c(=O)c2c1nc(N1CCN(c3cccc(Cl)c3)CC1)n2CCCc1ccccc1	3	56*	1
COCCCNC(CC(=O)Nc1ccc(N(C)C)cc1)C(=O)O (configuration not stated)	.	1	.
CCn1c(O)c(C=NC2CCCC2)sc1=S	8	.	.
Cc1cc(C)n2c(=S)[nH]nc2n1	-16	74*	67*
Cc1cccc(-c2nsc(SCC(=O)N3CCCC3)n2)c1	3	79*	34
Cc1nn(C(C)C(=O)N2CCc3ccccc32)c(C)c1[N+](=O)[O-] (configuration not stated)	11	.	.
CC1C/C(=N/NC(=O)c2cccc(F)c2)c2ccc(O)cc2C1 (configuration not stated)	46	.	.
CCOC(=O)C1CCCN(C(=S)Nc2cc(C)cc(C)c2)C1 (configuration not stated)	-30	.	.
CCCn1c(=O)c(C(=O)Nc2nnc(C)s2)c(O)c2ccccc21	.	-23	.
O=C(NCCc1ccccc1)c1c(O)c2cccc3c2n(c1=O)CC3	10	74*	84*
CCCCn1ccnc1C(=O)c1cccc(S(=O)(=O)N2CC(C)CC(C)C2)c1 (configuration not stated)	-3	.	.
CCCc1cc2c(cc1NC(=O)c1ccc(C)cc1)OCO2	-7	.	.
Cc1ccc2oc3c(c(=O)c2c1)C(c1cccc(Br)c1)N(Cc1ccco1)C3=O (configuration not stated)	7	60*	?
CCOc1ccc(C2C(=O)N(C3CCCCC3)CC(=O)N2CC2CCCO2)cc1OC (configuration not stated)	.	4	.
SMILES	RmlC RmlD mix	HIV RNase H inh-1	HIV RNase H inh-2
O=C1NCCCC2c3c(cc(Br)c(O)c3Br)OC12N1CCOCC1 (configuration not stated)	-5	22	.
CCSc1nnc(NC(=O)c2csc3c2CCCC3)s1	6	62*	?
COc1ccc(-n2nnnc2S(=O)(=O)CC(=O)N2CCCCC2)cc1	-7	29	.
O=C(Nc1nnc(C2CC2)s1)c1cccc(S(=O)(=O)N2CC(c3ccccc3)CC2=O)c1 (configuration not stated)	4	.	.
COc1ccc(Cn2nnnc2C(c2cccs2)N2CCN(c3ccccc3)CC2)cc1 (configuration not stated)	-9	9	.
Clc1ccc(-c2nnc3sc(-c4ccc(Br)o4)nn23)cc1	2	48	.
COc1ccc(C2C3=C(CC(C)(C)CC3=O)Nc3c2c(=O)[nH]c(=O)n3Cc2ccccc2)cc1OC (configuration not stated)	2	5	.
O=C1c2sc3nc4c(c(=O)n3c2C(=O)N1c1ccccc1)CCC4	-11	12	.
CCC(C)n1ncn(-c2ccc(N3CCN(c4ccc(OCC5COC(Cn6cncn6)(c6ccc(Cl)cc6Cl)O5)cc4)CC3)cc2)c1=O (configuration not stated)	57	73*	37
CC(C)(C)c1ccc(SCC(N)=O)cc1	-7	-12	.
CCOc1ccccc1C(=O)OCC(=O)Nc1ccc(N2CCCCC2)cc1	4	.	.
c1ccc(Cn2nnc3c(N4CCCC4)ncnc32)cc1	-9	-15	.
CC1CCc2c(C(=O)Nc3nccs3)csc2C1 (configuration not stated)	13	.	.
C=CCNC(=O)c1onc(CSc2ccc(F)cc2)c1C(=O)NCCOC	-6	.	.
COc1cc(OC)c(C2CC(=O)N3CN(c4ccccc4C)CSC3=C2C#N)cc1OC (configuration not stated)	-3	77*	72*
Cc1cccc(N2CCN(C(=O)n3ccnc3)CC2)c1C	11	-9	.
CCN1CCN(c2nc(C)nc3c2sc(=S)n3C)CC1	1	90*	65*
Cc1cc(C(=O)CSc2nnnn2-c2ccccc2)c(C)n1CC1CCCO1 (configuration not stated)	-8	9	.
N#Cc1c(C(F)(F)F)cc(-c2ccccc2)[nH]c1=O	28	.	.
CCCc1nnc(NC(=O)Cn2c(=O)oc3ccccc32)s1	.	77*	-16
O=C(CSc1ncn[nH]1)c1ccco1	6	39	.
O=C1N=C(N2CCOCC2)S/C1=C1\C(=O)N(Cc2ccccc2)c2ccc(Br)cc21	.	12	.
O=c1/c(=C\c2cccnc2)sc2nc3ccccc3n12	6	-30	.
COc1ccc2c(c1)N(C)C(=O)CC(c1ccccc1)=N2	6	-5	.
Cc1cc(C)cc(N(C(C)C(=O)NCCC2=CCCCC2)S(C)(=O)=O)c1 (configuration not stated)	-64	.	.
SMILES	RmlC RmlD mix	HIV RNase H inh-1	HIV RNase H inh-2
O=C(CSc1nnc(-c2ccc(F)cc2)o1)N1CCN(C(=O)c2ccco2)CC1	-13	81*	32
COCCOc1ccc(C(F)(F)F)cc1NC(=O)COC(=O)c1c(C)noc1C	-1	-4	.
CCC(c1nnc(SCC(=O)NC23CC4CC(CC(C4)C2)C3)o1)N(C)C (configuration not stated)	-5	.	.
N#Cc1nc(-c2ccc(OCc3ccc(Cl)cc3)cc2)oc1NCc1cccnc1	-15	76*	65*
CC(C)c1ccc(O)c(N)c1	-11	58*	-13
c1ccc(-n2nnc3c(N4CCOCC4)ncnc32)cc1	8	67*	15
CCOC(=O)CSC1=C(C#N)C(c2ccccc2)C(C(C)=O)=C(C)N1 (configuration not stated)	5	3	.
CCOC(=O)c1sc(NC(=O)CSc2nnc3c4ccccc4n(CC)c3n2)nc1C	.	74*	42
Cc1cc(=O)[nH]c(SCC(=O)C23CC4CC(CC(C4)C2)C3)c1C#N	15	61*	12
Cc1ccc(C2c3c(oc4ccccc4c3=O)C(=O)N2CCCN2CCOCC2)o1 (configuration not stated)	-7	.	.
Cc1cc2oc(C(=O)N(Cc3ccccc3)C3CCS(=O)(=O)C3)cc(=O)c2cc1Cl (configuration not stated)	-6	.	.
